Compounds without any hit were thinned out: in the full panel of roughly 79,000, 15% have a hit. Activity calls are given as the source filed them. Rule as the data show it: active = growth inhibition above about 70%; inactive = the rest.
Experiments:
[1] = NCI Yeast Anticancer Drug Screen. Data for the rad52 strain (AID 147);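 also: 0% = growth of vehicle-treated control cultures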; details: S. cerevisiae rad52 mutant growth inhibition, stronger effect = higher value
Method in brief: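 Growth of repair-deficient yeast cells was compared between compound-treated and vehicle-treated cultures to give percent inhibition.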

[2] = NCI Yeast Anticancer Drug Screen. Data for the wt1 strain (AID 149);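 also: 0% = growth of vehicle-treated wt1 cultures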; details: S. cerevisiae wt1 strain (SPY 50644) growth inhibition, stronger effect = higher value
Method in brief: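 Measured: growth of wt1 yeast under compound versus vehicle treatment, reported as inhibition.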

[3] = NCI Yeast Anticancer Drug Screen. Data for the rad50EPP+ strain (AID 151);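 also: 0% = growth of vehicle-treated control cultures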; details: S. cerevisiae rad50 mutant strain, stronger effect = higher value
Method in brief: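 Measured: growth inhibition of rad50EPP+ yeast. Reference: vehicle-treated controls. Screen uses strains with defined genetic alterations in DNA damage repair or cell cycle control.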

[4] = NCI Yeast Anticancer Drug Screen. Data for the mgt1 strain (AID 153); details: S. cerevisiae mgt1 mutant growth inhibition, stronger effect = higher value
Method in brief: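 Compounds were applied to mgt1 mutant yeast, and growth was then compared against vehicle-treated control cultures to give percent inhibition.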

[5] = NCI Yeast Anticancer Drug Screen. Data for the rad50 strain (AID 155);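 also: 0% = growth of vehicle-only cultures of the same strain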; details: S. cerevisiae rad50 strain growth inhibition, stronger effect = higher value
Method in brief: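 Growth of the mutant yeast was measured after compound exposure and referenced to vehicle-treated cultures.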

[6] = NCI Yeast Anticancer Drug Screen. Data for the mec2-1 strain (AID 157); details: S. cerevisiae mec2-1 strain, stronger effect = higher value
Method in brief: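 Compounds were applied to mec2-1 yeast cells. Their growth was then compared with that of vehicle-treated cultures to give growth inhibition.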

[7] = NCI Yeast Anticancer Drug Screen. Data for the rad14 strain (AID 159);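 also: 0% = growth of vehicle-treated control cultures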; details: S. cerevisiae rad14 strain growth inhibition, stronger effect = higher value
Method in brief: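 Here, inhibition of yeast growth was measured after compound exposure, using a strain with a genetic defect in DNA damage repair and vehicle-treated cultures as the reference.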

[8] = NCI Yeast Anticancer Drug Screen. Data for the sgs1 mgt1 strain (AID 161);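 also: 0% = growth of cultures given vehicle only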; details: S. cerevisiae sgs1 mgt1 strain, stronger effect = higher value
Method in brief: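 Yeast cells carrying a defined DNA-repair defect were exposed to test compounds. Growth inhibition was measured relative to vehicle-treated controls.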

[9] = NCI Yeast Anticancer Drug Screen. Data for the CLN2oe strain (AID 163);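 also: 0% = growth of vehicle-only control cultures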; details: S. cerevisiae CLN2oe strain, stronger effect = higher value
Method in brief: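 Cells of an engineered yeast line with disturbed cell-cycle regulation are treated with compound. Inhibition of growth is then calculated relative to the vehicle-treated reference.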

[10] = NCI Yeast Anticancer Drug Screen. Data for the cln2 rad14 strain (AID 165);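 also: 0% = growth equal to vehicle treated cultures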; details: S. cerevisiae cln2 rad14 strain, stronger effect = higher value
Method in brief: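 Strain: cln2 rad14 yeast, altered in cell cycle control and DNA damage repair. Read-out: growth inhibition vs vehicle.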

[11] = NCI Yeast Anticancer Drug Screen. Data for the bub3 strain (AID 167); details: S. cerevisiae bub3 mutant strain, stronger effect = higher value
Method in brief: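 Whole-cell yeast assay. The mutant strain was incubated with compounds, and growth inhibition was determined by comparison with vehicle-treated cells.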

[12] = NCI Yeast Anticancer Drug Screen. Data for the wt2 strain (AID 169);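 also: 0% = growth of vehicle-treated yeast cultures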; details: S. cerevisiae wt2 strain growth inhibition, stronger effect = higher value
Method in brief: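 Growth of compound-treated yeast is measured and expressed as inhibition relative to vehicle-only controls.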

[13] = NCI Yeast Anticancer Drug Screen. Data for the mlh1 strain (AID 171);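 also: 0% = growth of vehicle-treated control cultures of the same strain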; details: S. cerevisiae mlh1 strain growth inhibition, stronger effect = higher value
Method in brief: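 Test agents were incubated with yeast bearing a defined DNA damage repair or cell cycle control alteration; values are growth inhibition normalised to vehicle-treated cultures.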

[14] = NCI Yeast Anticancer Drug Screen. Data for the sgs1 strain (AID 173);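 also: 0% = growth of vehicle-only control cultures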; details: S. cerevisiae sgs1 mutant, stronger effect = higher value
Method in brief: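 Strain with an altered DNA repair or cell cycle pathway exposed to compound. Growth then measured. Value = inhibition versus vehicle control.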

[15] = NCI Yeast Anticancer Drug Screen. Data for the mlh1 rad18 strain (AID 175); details: S. cerevisiae mlh1 rad18 strain growth inhibition, stronger effect = higher value
Method in brief: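 A repair-deficient yeast strain is exposed to test compound, and growth is scored relative to vehicle-treated controls.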

[16] = NCI Yeast Anticancer Drug Screen. Data for the rad18 strain (AID 177); details: S. cerevisiae rad18 mutant growth inhibition, stronger effect = higher value
Method in brief: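 DNA-repair-defective yeast; compound treatment; growth inhibition scored against vehicle.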

[17] = at 5.0 µM (retest, dose inferred, filed as 0.5)
[18] = at 50.0 µM (retest, dose inferred, filed as 5.0)

Measured: growth inhibition

[N-]=N[N+]#I1OC(C(F)(F)F)(C(F)(F)F)c2ccccc21
active: [1]; at 3.7 µM 82% | [1]; at 11.0 µM 97% | [1]; at 33.0 µM 99% | [1]; at 100.0 µM 100% | [2]; at 3.7 µM 84% | [2]; at 11.0 µM 99% | [2]; at 33.0 µM 99% | [2]; at 100.0 µM 99% | [3]; at 33.0 µM 93% | [3]; at 100.0 µM 99% | [4]; at 3.7 µM 88% | [4]; at 11.0 µM 99% | [4]; at 33.0 µM 100% | [4]; at 100.0 µM 100% | [5]; at 3.7 µM 90% | [5]; at 11.0 µM 97% | [5]; at 33.0 µM 100% | [5]; [18] 99% | [5]; at 50.0 µM 91.7% | [5]; at 100.0 µM 100% | [6]; at 3.7 µM 91% | [6]; at 11.0 µM 99% | [6]; at 33.0 µM 100% | [6]; [18] 99% | [6]; at 50.0 µM 93.7% | [6]; at 100.0 µM 99% | [7]; at 3.7 µM 90% | [7]; at 11.0 µM 99% | [7]; at 33.0 µM 100% | [7]; at 100.0 µM 99% | [8]; [17] 81% | [8]; [18] 98% | [8]; at 50.0 µM 92.8% | [9]; at 3.7 µM 81% | [9]; at 11.0 µM 98% | [9]; at 33.0 µM 99% | [9]; at 100.0 µM 98% | [10]; [18] 98% | [10]; at 50.0 µM 92% | [11]; at 3.7 µM 83% | [11]; [17] 91% | [11]; at 11.0 µM 99% | [11]; at 33.0 µM 100% | [11]; [18] 98% | [11]; at 50.0 µM 92.8% | [11]; at 100.0 µM 97% | [12]; at 3.7 µM 76% | [12]; at 11.0 µM 98% | [12]; at 33.0 µM 99% | [12]; at 100.0 µM 99% | [13]; at 3.7 µM 90% | [13]; at 11.0 µM 98% | [13]; at 33.0 µM 99% | [13]; at 100.0 µM 99% | [14]; at 3.7 µM 89% | [14]; at 11.0 µM 98% | [14]; at 33.0 µM 99% | [14]; at 100.0 µM 99% | [15]; [18] 99% | [15]; at 50.0 µM 92% | [16]; at 3.7 µM 89% | [16]; at 11.0 µM 98% | [16]; at 33.0 µM 99% | [16]; at 100.0 µM 99%
inactive: [1]; at 1.2 µM 44% | [2]; at 1.2 µM 17% | [3]; at 1.2 µM 3% | [3]; at 3.7 µM 13% | [3]; at 11.0 µM 42% | [4]; at 1.2 µM 38% | [5]; at 1.2 µM 58% | [5]; [17] 7% | [6]; at 1.2 µM 45% | [6]; [17] 2% | [7]; at 1.2 µM 27% | [9]; at 1.2 µM 40% | [10]; [17] 47% | [11]; at 1.2 µM 28% | [12]; at 1.2 µM 18% | [13]; at 1.2 µM 53% | [14]; at 1.2 µM 41% | [15]; [17] 34% | [16]; at 1.2 µM 62%

— PubChem BioAssay (NCI)
